# Tests used:
# Test in all cases: DAPPL (digital affinity profiling via proximity ligation, sequencing); 10 mM Tris-HCl pH 7.5, 50 mM NaCl, 1 mM DTT, 4% glycerol, room temperature, 30 min; GST-TFs on glutathione beads, 16-mer random dsDNA library, 0.1% formaldehyde crosslink after washing; high values mean tight binding
# Conditions in all cases: protein: recombinant; tags: N-terminal GST; dsDNA, one strand shown
# FLI1 = biological target: T1, FLI1 (Homo sapiens, UniProt Q01543 1-452)
# T1 sequence: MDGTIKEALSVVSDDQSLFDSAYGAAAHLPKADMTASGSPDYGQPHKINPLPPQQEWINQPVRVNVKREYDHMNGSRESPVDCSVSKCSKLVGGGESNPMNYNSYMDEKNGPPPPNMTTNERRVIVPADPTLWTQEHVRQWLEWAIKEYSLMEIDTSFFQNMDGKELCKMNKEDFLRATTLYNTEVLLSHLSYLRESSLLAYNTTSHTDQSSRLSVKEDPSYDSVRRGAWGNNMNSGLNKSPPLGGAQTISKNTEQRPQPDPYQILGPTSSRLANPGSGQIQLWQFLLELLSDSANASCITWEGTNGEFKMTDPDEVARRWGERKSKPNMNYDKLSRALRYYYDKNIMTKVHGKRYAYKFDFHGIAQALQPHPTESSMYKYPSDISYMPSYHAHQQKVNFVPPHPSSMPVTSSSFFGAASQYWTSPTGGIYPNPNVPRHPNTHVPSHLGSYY
# Procedure, shortened: (§1)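 The binding signal reported is, for every hexamer, its read frequency for a factor over its read frequency for the tag-only sample. Reads came from pools of yeast-expressed, GST-fused human transcription factors on glutathione beads, barcoded with DNA and mixed with that sample, which were incubated with 200 nmole of a random double-stranded 16-mer DNA library in Tris/NaCl/DTT/glycerol buffer at room temperature for 30 min. After washing, the pools were crosslinked with 0.1% formaldehyde, proximity-ligated with BsaI/T4 ligase for 1 h at 37 °C, PCR-amplified and sequenced on an Illumina NextSeq500.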
# ELK1 = biological target: T2, ELK1 (Homo sapiens, UniProt P19419 1-428)
# T2 sequence: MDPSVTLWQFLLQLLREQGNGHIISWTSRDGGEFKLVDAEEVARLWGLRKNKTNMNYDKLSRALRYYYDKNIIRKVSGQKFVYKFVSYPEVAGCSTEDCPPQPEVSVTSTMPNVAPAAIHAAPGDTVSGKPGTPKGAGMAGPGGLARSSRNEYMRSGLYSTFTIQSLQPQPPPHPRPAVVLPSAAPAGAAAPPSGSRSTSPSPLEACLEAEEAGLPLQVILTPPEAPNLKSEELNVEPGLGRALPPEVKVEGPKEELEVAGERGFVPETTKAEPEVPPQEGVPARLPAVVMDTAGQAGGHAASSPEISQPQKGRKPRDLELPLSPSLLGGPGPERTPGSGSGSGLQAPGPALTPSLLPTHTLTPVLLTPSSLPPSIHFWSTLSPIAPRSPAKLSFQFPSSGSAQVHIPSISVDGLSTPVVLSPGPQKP
# Procedure, shortened: as §1
# GABPA = biological target: T3, GABPA (Homo sapiens, UniProt Q06546 1-454)
# T3 sequence: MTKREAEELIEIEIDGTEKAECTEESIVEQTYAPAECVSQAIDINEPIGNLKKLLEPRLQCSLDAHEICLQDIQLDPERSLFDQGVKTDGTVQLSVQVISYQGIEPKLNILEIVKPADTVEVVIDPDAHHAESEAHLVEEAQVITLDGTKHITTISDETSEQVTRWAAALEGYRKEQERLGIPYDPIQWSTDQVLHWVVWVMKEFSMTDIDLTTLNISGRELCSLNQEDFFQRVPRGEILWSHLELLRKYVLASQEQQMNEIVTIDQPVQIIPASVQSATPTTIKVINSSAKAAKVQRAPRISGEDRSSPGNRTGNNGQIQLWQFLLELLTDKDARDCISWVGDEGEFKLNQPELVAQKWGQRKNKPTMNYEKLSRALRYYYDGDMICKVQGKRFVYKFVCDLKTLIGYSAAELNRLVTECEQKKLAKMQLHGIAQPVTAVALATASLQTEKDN
# Procedure, shortened: as §1
# ERG = biological target: T4, ERG (Homo sapiens, UniProt P11308 1-479)
# T4 sequence: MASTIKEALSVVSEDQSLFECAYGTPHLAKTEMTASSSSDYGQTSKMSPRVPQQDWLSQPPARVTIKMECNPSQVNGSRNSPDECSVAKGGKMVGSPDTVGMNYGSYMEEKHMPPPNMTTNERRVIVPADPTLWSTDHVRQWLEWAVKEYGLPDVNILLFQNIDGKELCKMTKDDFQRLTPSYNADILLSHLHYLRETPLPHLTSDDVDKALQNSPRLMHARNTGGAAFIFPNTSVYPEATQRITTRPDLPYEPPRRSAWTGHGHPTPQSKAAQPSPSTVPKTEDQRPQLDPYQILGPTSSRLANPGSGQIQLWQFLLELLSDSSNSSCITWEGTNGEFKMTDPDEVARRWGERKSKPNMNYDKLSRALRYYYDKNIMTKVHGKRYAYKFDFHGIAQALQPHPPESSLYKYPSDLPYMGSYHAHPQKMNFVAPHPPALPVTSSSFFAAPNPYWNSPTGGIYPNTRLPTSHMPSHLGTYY
# Procedure, shortened: as §1
# ELF1 = ELF1 (Homo sapiens, UniProt P32519 1-619)
# Chain of ELF1 (P32519 whole entry): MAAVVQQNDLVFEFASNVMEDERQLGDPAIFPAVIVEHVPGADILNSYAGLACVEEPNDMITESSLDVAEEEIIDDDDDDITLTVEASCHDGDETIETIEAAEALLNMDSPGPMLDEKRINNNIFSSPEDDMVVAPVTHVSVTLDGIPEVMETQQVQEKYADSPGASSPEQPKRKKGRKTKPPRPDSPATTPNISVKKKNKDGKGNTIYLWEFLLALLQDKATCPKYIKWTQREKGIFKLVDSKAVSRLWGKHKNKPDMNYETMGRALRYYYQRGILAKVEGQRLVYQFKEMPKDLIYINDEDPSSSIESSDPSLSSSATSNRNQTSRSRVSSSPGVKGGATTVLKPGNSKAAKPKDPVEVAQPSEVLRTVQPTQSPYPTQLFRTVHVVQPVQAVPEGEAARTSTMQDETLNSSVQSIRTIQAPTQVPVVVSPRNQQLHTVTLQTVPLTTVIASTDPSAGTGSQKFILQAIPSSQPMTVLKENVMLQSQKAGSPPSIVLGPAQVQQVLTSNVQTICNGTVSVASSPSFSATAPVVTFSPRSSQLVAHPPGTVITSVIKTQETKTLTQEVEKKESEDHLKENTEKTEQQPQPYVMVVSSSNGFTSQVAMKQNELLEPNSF
# Procedure, shortened: as §1
# EHF = biological target: T5, EHF (Homo sapiens, UniProt Q9NZC4 1-300)
# T5 sequence: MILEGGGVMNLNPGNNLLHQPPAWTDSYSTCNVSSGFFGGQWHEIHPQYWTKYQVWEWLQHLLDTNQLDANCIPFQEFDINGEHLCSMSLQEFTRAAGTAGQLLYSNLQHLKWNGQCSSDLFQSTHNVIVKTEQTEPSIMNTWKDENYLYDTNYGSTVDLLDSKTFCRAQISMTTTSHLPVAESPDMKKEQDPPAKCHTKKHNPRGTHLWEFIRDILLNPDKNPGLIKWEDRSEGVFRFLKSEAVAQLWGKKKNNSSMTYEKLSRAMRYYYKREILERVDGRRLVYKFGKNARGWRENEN
# Procedure, shortened: as §1
# SPI1 = SPI1 (Homo sapiens, UniProt P17947 1-270)
# Procedure, shortened: as §1
# SPIB = SPIB (Homo sapiens, UniProt Q01892 1-262)
# Chain of SPIB (Q01892 whole entry): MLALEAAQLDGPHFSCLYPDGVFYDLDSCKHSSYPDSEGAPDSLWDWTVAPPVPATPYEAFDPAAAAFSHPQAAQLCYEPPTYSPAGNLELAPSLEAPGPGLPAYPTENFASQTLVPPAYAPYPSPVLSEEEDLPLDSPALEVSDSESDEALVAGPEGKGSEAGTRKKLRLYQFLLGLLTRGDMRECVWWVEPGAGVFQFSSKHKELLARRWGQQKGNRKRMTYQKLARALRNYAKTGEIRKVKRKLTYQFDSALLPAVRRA
# Procedure, shortened: as §1
# ELK3 = biological target: T6, ELK3 (Homo sapiens, UniProt P41970 1-407)
# T6 sequence: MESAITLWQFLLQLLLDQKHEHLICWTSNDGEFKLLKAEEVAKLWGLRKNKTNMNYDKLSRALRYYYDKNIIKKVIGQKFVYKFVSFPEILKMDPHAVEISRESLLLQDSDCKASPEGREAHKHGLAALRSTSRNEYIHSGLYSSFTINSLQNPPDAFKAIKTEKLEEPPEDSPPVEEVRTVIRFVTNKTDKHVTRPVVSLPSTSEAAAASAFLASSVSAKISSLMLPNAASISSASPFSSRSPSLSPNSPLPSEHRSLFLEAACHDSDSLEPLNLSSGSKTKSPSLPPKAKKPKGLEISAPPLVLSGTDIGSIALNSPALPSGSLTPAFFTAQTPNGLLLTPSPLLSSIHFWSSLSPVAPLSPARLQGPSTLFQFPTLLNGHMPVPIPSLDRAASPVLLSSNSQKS
# Procedure, shortened: as §1
sequence,measurement,setting,value
CCTGAC,binding signal,FLI1,"1.49 fold enrichment (6-mer frequency, TF over GST control)"
same,binding signal,ELK1,"1.57 fold enrichment (6-mer frequency, TF over GST control)"
same,binding signal,GABPA,"1.49 fold enrichment (6-mer frequency, TF over GST control)"
same,binding signal,ERG,"1.48 fold enrichment (6-mer frequency, TF over GST control)"
same,binding signal,ELF1,"1.46 fold enrichment (6-mer frequency, TF over GST control)"
same,binding signal,EHF,"1.58 fold enrichment (6-mer frequency, TF over GST control)"
same,binding signal,SPI1,"1.44 fold enrichment (6-mer frequency, TF over GST control)"
same,binding signal,SPIB,"1.46 fold enrichment (6-mer frequency, TF over GST control)"
same,binding signal,ELK3,"1.56 fold enrichment (6-mer frequency, TF over GST control)"
TTGGGG,binding signal,FLI1,"1.4 fold enrichment (6-mer frequency, TF over GST control)"
same,binding signal,ELK1,"1.24 fold enrichment (6-mer frequency, TF over GST control)"
same,binding signal,GABPA,"1.33 fold enrichment (6-mer frequency, TF over GST control)"
same,binding signal,ERG,"1.21 fold enrichment (6-mer frequency, TF over GST control)"
same,binding signal,ELF1,"1.32 fold enrichment (6-mer frequency, TF over GST control)"
same,binding signal,EHF,"1.27 fold enrichment (6-mer frequency, TF over GST control)"
same,binding signal,SPI1,"1.26 fold enrichment (6-mer frequency, TF over GST control)"
same,binding signal,SPIB,"1.15 fold enrichment (6-mer frequency, TF over GST control)"
same,binding signal,ELK3,"1.31 fold enrichment (6-mer frequency, TF over GST control)"
AATCTA,binding signal,FLI1,"1.07 fold enrichment (6-mer frequency, TF over GST control)"
same,binding signal,ELK1,"1.06 fold enrichment (6-mer frequency, TF over GST control)"
same,binding signal,GABPA,"1.05 fold enrichment (6-mer frequency, TF over GST control)"
same,binding signal,ERG,"1.17 fold enrichment (6-mer frequency, TF over GST control)"
same,binding signal,ELF1,"1.17 fold enrichment (6-mer frequency, TF over GST control)"
same,binding signal,EHF,"1.17 fold enrichment (6-mer frequency, TF over GST control)"
same,binding signal,SPI1,"1.12 fold enrichment (6-mer frequency, TF over GST control)"
same,binding signal,SPIB,"1.17 fold enrichment (6-mer frequency, TF over GST control)"
same,binding signal,ELK3,"1.12 fold enrichment (6-mer frequency, TF over GST control)"
TTGTGG,binding signal,FLI1,"1.52 fold enrichment (6-mer frequency, TF over GST control)"
same,binding signal,ELK1,"1.36 fold enrichment (6-mer frequency, TF over GST control)"
same,binding signal,GABPA,"1.41 fold enrichment (6-mer frequency, TF over GST control)"
same,binding signal,ERG,"1.26 fold enrichment (6-mer frequency, TF over GST control)"
same,binding signal,ELF1,"1.34 fold enrichment (6-mer frequency, TF over GST control)"
same,binding signal,EHF,"1.3 fold enrichment (6-mer frequency, TF over GST control)"
same,binding signal,SPI1,"1.46 fold enrichment (6-mer frequency, TF over GST control)"
same,binding signal,SPIB,"1.29 fold enrichment (6-mer frequency, TF over GST control)"
same,binding signal,ELK3,"1.43 fold enrichment (6-mer frequency, TF over GST control)"
